Measurements from PubChem BioAssay (NCI).
Compounds without any hit were thinned out: in the full panel of roughly 83,000, 20% have a hit.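 Growth was measured after 48 h exposure to one concentration of compound in 96-well plates. Values under 10 count as active.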 Activity calls are given as the source filed them.

How the values were obtained:
Experiment in all cases: NCI-60 one-dose screen, 48 h (100 = growth as untreated, 0 = no growth, -100 = all killed)
Conditions in all cases: 10 µM unless noted
[1] = system: T-47D breast
[2] = system: BT-549 breast
[3] = system: MDA-MB-435 melanoma
[4] = system: SW-620 colon
[5] = system: MCF7 breast
[6] = system: HCT-116 colon
[7] = system: HCC-2998 colon
[8] = system: KM12 colon

Measured: growth

CCNc1nnnn1CC
inactive: [1] 106% | [2] 110% | [3] 107% | [4] 104% | [5] 95.7% | [6] 102% | [7] 110% | [8] 110%

CCCCCCCCc1cc(Cl)c(O)c(Cl)c1
inactive: [1] 101% | [2] 116% | [3] 102% | [4] 117% | [5] 118% | [6] 103% | [7] 112% | [8] 101%

C/C(=N/NC(N)=S)c1ccc(C)cc1
inactive: [1] 22% | [2] 105% | [3] 96.1% | [4] 75.3% | [5] 25.6% | [7] 110% | [8] 104%
active: [6] 8.6%

CC(C)c1ccc(C(=O)OC2CCCC2)cc1
inactive: [1] 91.2% | [2] 97.5% | [3] 101% | [4] 99.7% | [5] 95.7% | [6] 92.3% | [7] 99% | [8] 99.9%

O=C(c1ccccc1)C(Br)C(Br)c1ccccc1 (configuration not stated)
active: [4] -76.9% | [6] -95.7%
inactive: [1] 31% | [2] 101% | [3] 74.6% | [5] 31.3% | [7] 93.3% | [8] 55.1%

COC1CC(C)C(OC)c2cc(O)cc(c2O)NC(=O)/C(C)=C/C=C\C(C)C(OC(N)=O)/C(C)=C\C(C)C1OC (configuration not stated)
inactive: [3] 12.7% | [5] 20.8%
active: [1] 1.33% | [2] -44.8% | [4] 2.74% | [6] -92.8% | [7] -11.6% | [8] -46.4%

Oc1c(Cl)cc(Cl)cc1C=NCC1CCC(CN=Cc2cc(Cl)cc(Cl)c2O)CC1 (configuration not stated)
inactive: [1] 71.4% | [2] 90.4% | [3] 88.8% | [4] 116% | [5] 78.1% | [6] 74.9% | [7] 107% | [8] 93.6%

COc1ccc(C(Cn2ccnc2)Sc2ccc(Cl)c(Cl)c2)cc1 (configuration not stated)
inactive: [1] 79.3% | [2] 73.2% | [3] 84.1% | [4] 80.9% | [5] 79.6% | [6] 48.5% | [7] 108% | [8] 73.7%

C[n+]1ccccc1C[n+]1ccccc1
inactive: [1] 105% | [2] 108% | [3] 115% | [4] 118% | [5] 92.3% | [6] 107% | [7] 110% | [8] 103%

CCCCCCCCCCCCSC(=N)N
active: [1] -35.5% | [3] -73.2% | [4] -61.5% | [5] -30.8% | [6] -64.2% | [7] -80.5% | [8] -21.1%
inactive: [2] 63.6%

CCCCCCC1N=C(N)N=C(N)N1c1cccc(Cl)c1 (configuration not stated)
inactive: [1] 51.8% | [2] 25.2% | [3] 24.1% | [4] 27% | [5] 22.4% | [6] 16.6% | [7] 10.3% | [8] 18.6%

Oc1ccc2c(c1)CCc1ccccc1-2
inactive: [1] 86.3% | [2] 106% | [3] 96.6% | [4] 103% | [5] 103% | [6] 97.7% | [7] 102% | [8] 113%

CCCCCCCCCCCCCCCCSC(=NCC)NCC
active: [1] 8.09% | [3] -89.7% | [4] -71.7% | [5] -66.3% | [6] -94.3% | [7] -64.9% | [8] -30.7%
inactive: [2] 64.4%

Oc1ccc(Cl)cc1C(c1cc(Cl)ccc1O)C(Cl)(Cl)Cl
active: [1] 9.95% | [4] 4.62% | [5] 8.95% | [6] -35.2% | [7] -45.5% | [8] -55.5%
inactive: [2] 44.9% | [3] 29.4%

NC1=C(Br)C(=O)c2ncccc2C1=O
inactive: [1] 15.3% | [7] 26.9% | [8] 24.5%
active: [2] -81.2% | [3] -96.2% | [4] -88.4% | [5] -57.2% | [6] -46.4%

O=C(/C=C/c1ccccc1)c1ccccc1O
inactive: [1] 62.6% | [2] 70.5% | [3] 80.6% | [4] 75.1% | [5] 26.7% | [6] 62.9% | [7] 96.3% | [8] 28.2%

COc1cc(NCc2ccc3nc(N)nc(N)c3c2C)cc(OC)c1OC (tested in a mixture with another compound)
inactive: [1] 47.1% | [2] 56.1% | [3] 33.1% | [4] 32.4% | [5] 21.3% | [6] 20.6% | [7] 14.3% | [8] 14.8%

Clc1ccc(-n2ncc3c(NCCCN4CCOCC4)ncnc32)cc1
inactive: [1] 85.3% | [2] 101% | [3] 98.9% | [4] 104% | [5] 89.9% | [6] 94.9% | [7] 105% | [8] 103%

Nc1ccc(-c2ccc(N)c(S(=O)(=O)O)c2)cc1S(=O)(=O)O
inactive: [1] 106% | [2] 113% | [3] 115% | [4] 107% | [5] 104% | [6] 107% | [7] 113% | [8] 103%

CC1=CC(=O)C=CC1(C)C(Cl)(Cl)Cl (configuration not stated)
inactive: [1] 89.8% | [2] 103% | [3] 105% | [4] 96.7% | [5] 92.6% | [6] 89.9% | [7] 98.6% | [8] 108%

[Cl-].[Rh+3].c1ccc(-c2ccnc3c2ccc2c(-c4ccccc4)ccnc23)cc1.c1ccc(-c2ccnc3c2ccc2c(-c4ccccc4)ccnc23)cc1.c1ccc(-c2ccnc3c2ccc2c(-c4ccccc4)ccnc23)cc1
inactive: [1] 50.4% | [2] 42.9% | [3] 72.5% | [4] 99.2% | [5] 63.3% | [6] 87.3% | [8] 59.3%

CCC(=O)c1cc([N+](=O)[O-])c(Br)s1
active: [1] -46.2% | [6] 1.06%
inactive: [2] 108% | [3] 96.9% | [4] 35.4% | [5] 62.6% | [7] 92.7% | [8] 93.8%

C=C(C(N)=O)C(N)C(=O)O (configuration not stated)
inactive: [1] 106% | [2] 108% | [3] 123% | [4] 109% | [5] 102% | [6] 92.4% | [7] 108% | [8] 95.9%

CCCCCCCCCCCC[n+]1ccc2ccccc2c1
active: [1] 5.61% | [2] -73.4% | [3] -69.6% | [4] -30% | [5] -10.3% | [6] -74.7% | [7] -84.7% | [8] -89.2%

N#CC1c2ccccc2C=CN1C(=O)CCCl (configuration not stated)
inactive: [1] 52.4% | [2] 92.1% | [3] 94% | [4] 55.8% | [5] 24.8% | [6] 84.1% | [7] 110% | [8] 86.4%

CCCCOS(=O)(=O)c1ccccc1
inactive: [1] 106% | [2] 103% | [3] 95.8% | [4] 110% | [5] 102% | [6] 108% | [7] 117% | [8] 109%

O=C(Nc1ccc(Cl)c(Cl)c1)Nc1ccccc1O
inactive: [1] 50.7% | [2] 105% | [3] 76.2% | [4] 90.1% | [5] 51.9% | [6] 60.7% | [7] 80.4% | [8] 96.5%

S=C=Nc1ccc(N2CCOCC2)cc1
inactive: [1] 74.3% | [2] 97.1% | [3] 92% | [4] 103% | [5] 79.3% | [6] 86.6% | [7] 99.3% | [8] 103%

COc1cc(/C=C/C(=O)CC(=O)/C=C/c2ccc(O)c(OC)c2)ccc1O
inactive: [1] 50.7% | [2] 13.9% | [4] 23.1% | [5] 17%
active: [3] 1.75% | [6] 0.952% | [7] -74.8% | [8] 0.643%

O=C1/C(=C/c2ccccn2)CCc2ccccc21
inactive: [1] 84.9% | [2] 106% | [3] 88.5% | [4] 85.5% | [5] 59.4% | [6] 90.4% | [7] 100% | [8] 86.9%

NC(CS/C(Cl)=C/Cl)C(=O)O (configuration not stated)
inactive: [2] 51% | [3] 58.6% | [4] 104% | [5] 45.1% | [6] 84.4% | [8] 98.1%
active: [1] -7.75%

Cc1cc(C)c([I+]c2c(C)cc(C)cc2C)c(C)c1
active: [1] 0.613% | [2] -86.4% | [3] -81.2% | [4] -40.1% | [5] -53.7% | [6] -87.1% | [8] -75.9%

COc1cccc2c1C(=O)c1c(O)c3c(c(O)c1C2=O)C[C@@](O)(C(=O)CO)C[C@@H]3OC1CC(OC(C)=O)C(OC(C)=O)C(C)O1 (some centres not stated)
active: [1] -27.3% | [2] -39.7% | [3] 7.04% | [4] 3.7% | [5] 4.45% | [6] -80% | [8] -39%

CCCCCCCCCCCC[N+]1(CCCCCCCCCCCC)CCCC(C)C1 (configuration not stated)
active: [1] -78.6% | [2] -72.2% | [3] -58.7% | [4] -65.4% | [5] -88.9% | [6] -97.2% | [8] -96.3%
